Compounds with a hit are over-represented: about 0.5% of the library has one in this group of screens.
E coli growth-1: inhibitors of Escherichia coli growth; OD600, 23 h; hits give low values; OD600 absorbance (concentration not given with the values); hit rate 0.21% among 330,000; AID 1053175;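 active = OD600 absorbance below the run mean of sample wells minus 3.6 SD, in any replicate, cut at about 0.56 in these data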
AddAB inh: less growth of phage-infected E. coli with AddAB; E. coli expressing H. pylori AddAB, absorbance growth; inhibition, % at 11.9 µM; hit rate 0.29% among 330,000; AID 435030; in the data active = inhibition above about 12%;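 also: 0% = vehicle wells of infected cells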
E coli growth-2: bacterial growth inhibition, counter-screen for AddAB inhibitors. hit rate 0.27% among 330,000. E. coli V3065 growth, OD600 absorbance, 18 h. AID 449728. inhibition, % at 11.9 µM;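 active = inhibition above the campaign's mean inhibition across all tested compounds plus 3 SD, cut at about 9.9% in these data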;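 also: uninfected addAB+ strain grown without phage in ampicillin broth; 0% = DMSO wells and 100% = ciprofloxacin 0.95 µg/ml wells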
phage Ecoli inh: E. coli growth loss with phage present; growth absorbance; inhibition, % at 11.9 µM; hit rate 0.26% among 360,000; AID 651602; in the data active = inhibition above about 11%
Tat transport: E. coli Tat transport inhibition; E. coli MC4100 TorA-mCherry Tat export, fluorescence; inhibition, % at 10 µM; hit rate 0.036% among 340,000; AID 488895;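 active = mean replicate inhibition at least 50% and at least half of replicates individually reaching 50%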;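 also: exported cargo escapes ClpAP degradation while cytoplasmic cargo is degraded and loses fluorescence; 0% = median of neutral control wells and 100% = median of NaSCN control wells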
AddAB confirm: growth loss of T4-infected E. coli expressing H. pylori AddAB, confirmed | shares compounds with AddAB inh | E. coli V3065 expressing H. pylori AddAB, T4 phage, OD; T4 phage with gene 2 nonsense mutations | inhibition, % at 11.9 µM | hit rate 64% among 880;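 active = mean inhibition above a set limit taken from the earlier primary screen, cut at about 13% in these data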;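 also: higher means less bacterial growth since AddAB block lets phage replicate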
RecBCD counter: counter-screen: growth loss of RecBCD+ E. coli with mutant T4 phage | shares compounds with AddAB inh | E. coli V66 + mutant T4 phage, OD growth | inhibition, % at 11.9 µM | hit rate 73% among 880 | AID 488955;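 active = mean inhibition above the mean of solvent-only control wells plus 3 SD, cut at about 4% in these data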;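 also: optical density read after an 18 h incubation at 37 °C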
bact viab count: reduces bacterial viability, AddAB inhibitor counter-screen; hit rate 35% among 880; AID 488956; shares compounds with AddAB inh; absorbance (AddAB counterscreen); inhibition, % at 11.9 µM; in the data active = inhibition above about 25%
RecBCD conf: confirmation: growth loss of phage-infected RecBCD+ E. coli (RecBCD inhibitor screen); shares compounds with phage Ecoli inh; E. coli V66 + T4 2- phage, growth OD; inhibition, % at 11.9 µM; hit rate 45% among 890; AID 651982;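 active = mean inhibition over triplicates exceeding the hit threshold derived in the original primary screen, cut at about 11% in these data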
Ecoli viability: bacterial viability inhibition counter-screen for RecBCD | shares compounds with phage Ecoli inh | E. coli viability, absorbance (OD) growth | inhibition, % at 11.9 µM | hit rate 29% among 890 | AID 651983; in the data active = inhibition above about 20%;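 also: E. coli strain V66 grown with compound alone and no phage infection; 0% = bacteria with DMSO vehicle only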
AddAB counter: growth loss of phage-infected AddAB E. coli, RecBCD counter-screen | shares compounds with phage Ecoli inh | E. coli expressing H. pylori AddAB + T4 phage, OD growth; gene 2 mutant T4, recBCD-deleted host | inhibition, % at 11.9 µM | hit rate 45% among 890;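 active = mean inhibition above the solvent-only control wells' mean plus 3 SD, cut at about 22% in these data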;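 also: higher means less bacterial growth from phage killing when AddAB is blocked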
Active calls of the source: *; x = no result given; ! = a repeat was not active.

SMILES	E coli growth-1	AddAB inh	E coli growth-2	phage Ecoli inh	Tat transport	AddAB confirm	RecBCD counter	bact viab count	RecBCD conf	Ecoli viability	AddAB counter
CCN(CC)CCNS(=O)(=O)c1ccc(C(=O)NN)cc1	0.69	0	0	2	-5	x	x	x	x	x	x
C=CCNC(=O)c1cn(CC)c2cc(N3CCN(C(=O)c4ccco4)CC3)c(F)cc2c1=O	0.057*	99*	99*	25*	14	99*	19*	101*	12*	15	100*
N#Cc1ccc(C=NNC(=O)c2cc(-c3cccs3)nc3ccccc23)cc1	0.71	x	x	x	x	x	x	x	x	x	x
O=C(Cc1ccc2c(c1)OCO2)NN=Cc1ccc([N+](=O)[O-])o1	0.54	27*	9.9*	13*	-3	99*	8.4*	23	7	6	37*
CC(C)CC(NC(=O)c1nc[nH]c1C(=O)NC1CCNCC1)C(=O)OCc1ccccc1 (configuration not stated)	0.65	x	x	x	x	x	x	x	x	x	x
COc1cccc(NC(=O)c2ccc3c(c2)N(C)CCS3)c1	0.63	2	-1	2	-1	x	x	x	x	x	x
CCN(CC)CCNC(=O)c1cn(CC)c2cc(N3CCN(C)CC3)c(F)cc2c1=O	0.056*	100*	98*	96*	35	99*	100*	98*	65*	102*	100*
CC(C)(C)C1C=C(C(=O)O)OC(OCc2ccc(CO)cc2)C1 (configuration not stated)	0.69	x	x	x	x	x	x	x	x	x	x
CCc1ccc(C=c2sc(=CC(=O)C(C)(C)C)[nH]c2=O)cc1	0.7	x	x	x	x	x	x	x	x	x	x
N#Cc1nccnc1S(=O)(=O)c1cccs1	0.49*	19*	13*	18*	x	64*	17*	16	17*	16	33*
O=C(O)c1ccc(NN=Cc2cccc(F)c2)cc1	0.68	x	x	x	x	x	x	x	x	x	x
COc1ccc(-c2cnnc(NN=Cc3ccc(C)o3)n2)cc1	0.65	x	x	x	x	x	x	x	x	x	x
O=C(NNC(=O)c1cc(-c2ccncc2)nc2ccccc12)c1ccccc1O	0.54	29*	26*	24*	-10	18*	18*	15	12*	16	20
COCC(=O)NN=Cc1cccc(OC)c1OC/C=C/c1ccccc1	0.69	x	x	x	x	x	x	x	x	x	x
O=c1ncccn1C1OC(CO)C(O)C1O (configuration not stated)	x	x	x	96*	x	x	x	x	93*	101*	98*
CC(=NNc1cc(C)c2cc(C)ccc2n1)c1ccccn1	x	x	x	17*	x	x	x	x	1	1	3
COc1cccc(/C=N/Nc2ccc([N+](=O)[O-])cc2)c1O	x	0	-1	1	-15	x	x	x	x	x	x
COC(=O)c1c(NC(=O)c2ccc([N+](=O)[O-])o2)sc2c1CCN(C(C)C)C2	x	101*	100*	31*	26	98*	98*	99*	100*	102*	102*
COc1ccc(C)cc1NC(=O)NNC(=O)c1cc2ccccc2cc1O	0.64	16*	15*	13*	-3	17*	14*	12	3	3	6
C[n+]1ccn(CC(=O)c2cccs2)c1	0.63	4	3	2	-10	x	x	x	x	x	x
COc1cc(/C=N\NC(=O)c2ccc(Cn3cc(Br)c([N+](=O)[O-])n3)o2)cc(OC)c1O	x	44*	23*	9	7	52*	5.6*	39*	x	x	x
CSc1ccc(C=NNC(=O)c2ccc(-n3cnnn3)cc2)cc1	0.69	x	x	x	x	x	x	x	x	x	x
O=C(CSc1nc2ccccc2s1)Nc1ccc(N2CCOCC2)c(Cl)c1	0.66	21*	12*	16*	-23	19*	12*	16	11	13	24*
CC(O)c1nc2ccccc2n1CC(=O)Nc1ccc2c(c1)OCCO2 (configuration not stated)	0.75	2	0	1	-9	x	x	x	x	x	x
COc1cccc(/C=N/NC(=O)c2ccc(-c3ccccc3)cc2)c1O	x	19*	17*	19*	2	6	16*	4	7	10	19
SMILES	E coli growth-1	AddAB inh	E coli growth-2	phage Ecoli inh	Tat transport	AddAB confirm	RecBCD counter	bact viab count	RecBCD conf	Ecoli viability	AddAB counter
COc1cc(C2Nc3cc(Cl)c(S(N)(=O)=O)cc3S(=O)(=O)N2)cc(OC)c1OC (configuration not stated)	0.75	1	5	4	-2	x	x	x	x	x	x
Cc1ccc(CN2C(=O)C3Cc4c([nH]c5ccccc45)C(C)(C)N3C2=O)cc1 (configuration not stated)	0.69	x	x	x	x	x	x	x	x	x	x
CCn1c(SCC(=O)NN=C/C=C/c2ccccc2[N+](=O)[O-])nnc1-c1ccc(Cl)cc1	0.68	x	x	x	x	x	x	x	x	x	x
COC(=O)CN1C(=O)C2C(C)C3=C4C(CC(C(=O)OC)=CC(C(=O)OC)C4[C@](C)(NC(=O)c4ccccc4)C3=O)C2C1=O (some centres not stated)	0.71	x	x	x	x	x	x	x	x	x	x
CCn1cc(C(=O)NCCC(C)C)c(=O)c2cc(F)c(N3CCN(C)CC3)cc21	0.066*	100*	99*	40*	9	99*	59*	99*	19*	36*	93*
CCOc1cccc(/C=N/NC(=O)c2cc(-c3cccn3C)n[nH]2)c1O	x	17*	12*	18*	-11	19*	21*	20	9	10	15
Cc1ccc(NC(=O)C(c2ccccc2)c2ccccc2)nc1	0.68	2	2	2	6	x	x	x	x	x	x
CCCCNC(=O)c1cn(CC)c2cc(N3CCN(C)CC3)c(F)cc2c1=O	0.071*	100*	98*	97*	x	98*	100*	99*	103*	104*	104*
CCOc1cc(C2Nc3cccc4cccc(c34)N2)ccc1O	0.68	5	-2	x	2	x	x	x	x	x	x
C=Cc1cnc([N+](=O)[O-])n1C	x	x	x	29*	x	x	x	x	19*	21*	97*
C=C(C)C(=O)Nc1cccc(C2=NOC3(C2)CC(C(N)=O)N(C(=O)C=CC=CC)C3)c1 (configuration not stated)	0.71	x	x	x	x	x	x	x	x	x	x
COc1nsnc1NS(=O)(=O)c1ccc(NC(=S)NC(=O)c2ccncc2)cc1	0.068*	74*	62*	29*	8	76*	24*	34*	14*	10	33*
